From PubChem BioAssay AID1497 (Sanford-Burnham Center for Chemical Genomics, 2009) come the findings set out here.

About 500 (0.54%) of roughly 93,000 compounds were called active.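 Rule for the calls: active = primary inhibition of 50% or more at 10 µM, then 40% or more on retest; inactive = the rest.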 This excerpt belongs to a sample that is enriched for actives.

In the test the target is Integrin beta-2 (Homo sapiens) + Integrin alpha-M (Homo sapiens) (UniProt P05107+P11215). The experiment in a line: antagonists of integrin CD11b/CD18-fibrinogen binding – K562 cells, luminescence, primary screen (AID 1497). Particulars: K562 CD11b/CD18 adhesion to fibrinogen, ATPlite luminescence; at 10 µM; active compounds read high; Mn2+ added to activate the integrin. For orientation: In ATP-based viability assays light output follows the ATP content of the culture.
Sequence of Integrin beta-2 (Homo sapiens) + Integrin alpha-M (Homo sapiens) (P05107 whole entry, looked up, other chains not shown): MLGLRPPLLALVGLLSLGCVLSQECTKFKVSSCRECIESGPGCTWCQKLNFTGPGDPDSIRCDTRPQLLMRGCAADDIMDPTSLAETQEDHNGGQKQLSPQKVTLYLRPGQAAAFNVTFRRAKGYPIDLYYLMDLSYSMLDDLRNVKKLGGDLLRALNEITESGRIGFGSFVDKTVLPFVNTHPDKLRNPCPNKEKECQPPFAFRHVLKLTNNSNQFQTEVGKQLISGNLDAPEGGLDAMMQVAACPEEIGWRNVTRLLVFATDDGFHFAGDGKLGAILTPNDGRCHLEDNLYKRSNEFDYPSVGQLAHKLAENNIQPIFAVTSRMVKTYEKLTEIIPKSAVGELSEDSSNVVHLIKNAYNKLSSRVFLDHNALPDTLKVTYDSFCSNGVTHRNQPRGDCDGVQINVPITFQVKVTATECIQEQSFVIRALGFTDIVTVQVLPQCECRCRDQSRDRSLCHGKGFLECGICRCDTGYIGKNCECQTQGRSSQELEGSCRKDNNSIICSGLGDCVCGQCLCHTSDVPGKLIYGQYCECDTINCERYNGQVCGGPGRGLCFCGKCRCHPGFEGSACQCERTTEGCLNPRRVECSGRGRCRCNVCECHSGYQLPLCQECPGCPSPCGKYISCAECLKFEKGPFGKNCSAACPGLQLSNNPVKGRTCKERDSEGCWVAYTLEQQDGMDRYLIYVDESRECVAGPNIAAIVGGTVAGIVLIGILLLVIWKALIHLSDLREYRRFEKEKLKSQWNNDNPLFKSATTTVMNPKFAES
In the case of `Cc1ccc(S(=O)(=O)Nc2nc3ccccc3nc2N2CCc3ccccc3C2)cc1`, the inhibition was 71.6% (inactive).

For `CCN(/N=C/c1ccc(N(C)C)cc1)c1nc2ccccc2[nH]1`, the inhibition is 15% (inactive).

For `CCN1CCCC1CNc1ncnc2c1[nH]c1ccc(F)cc12` (centres undefined), the inhibition was -18.1% (inactive).

As to `Cc1ccc(C)c(NC(CC(=O)c2ccccc2)C(=O)OCC(=O)c2cccs2)c1` (centres undefined), the inhibition was 2.1% (inactive).

On to `CCn1c(SCC(=O)Nc2ccc(C)cc2)nc2nc3c(cc2c1=O)CCCC3`, for which the inhibition is 2.8% (inactive).

With `CCOc1ccc(NC(=O)COc2ccc(C(=O)NC3CCCc4ccccc43)cc2OC)cc1` (centres undefined), the inhibition is 1.8% (inactive).

For the compound `O=C(CSc1ccc2nnc(-c3ccccc3)n2n1)N1CCCc2ccccc21`, the inhibition was 29.7% (inactive).

Consider `O=C(Nc1ccccc1)c1ccccc1NC(=O)C(F)(F)F`, for which the inhibition is 77.1% (active).

On to `CCc1nc(C)cn1S(=O)(=O)c1cc(OC)c(C)cc1C`, for which the inhibition is 51.2% (active).

As to `COc1ccc(Cn2c(=O)sc3ccccc32)cc1OC`, the inhibition is 75.8% (active).

In the case of `COc1ccccc1CN(C)C(=O)C1(c2ccc(Cl)cc2)CC1`, the inhibition is 11.8% (inactive).

`Cc1ccc(NC(=O)c2sc3nc(N)c(C#N)cc3c2N)cc1`: the inhibition was 10.7% (inactive).

On to `COc1ccc2nc(SCc3ccccc3)nc(C)c2c1`, for which the inhibition is 1.5% (inactive).

On to `Cc1cc(N2CCN(S(=O)(=O)c3ccc(C)c(C)c3)CC2)c2ccccc2n1`, for which the inhibition is 41.1% (inactive).

As for `Nc1nnc(SCC(=O)Nc2ccc3nc(SCC(=O)Nc4ccccc4)sc3c2)s1`, the inhibition is 74% (inactive).

With `CCOC(=O)c1cnc2ccc(F)cc2c1Nc1ccc2c(c1)OCCO2`, the inhibition was 2.6% (inactive).

As for `Cc1c(C(=O)OC(C)C)sc(NC(=O)c2cccnc2)c1C#N`, the inhibition is 86% (active).

On to `O=C(CSc1nc2ccccc2c(=O)n1CCCO)N1CCc2ccccc21`, for which the inhibition is 21.1% (inactive).

In the case of `CC(C)NC(=S)N1CCN(C(c2ccccc2)c2ccccc2)CC1`, the inhibition was -11.6% (inactive).

Take `CCOC(=O)c1csc(NC(=O)Nc2cccc(OC)c2)n1`: the inhibition is -1.6% (inactive).

As to `O=C(COC(=O)c1ccc(Cl)nc1)NCc1ccc2c(c1)OCO2`, the inhibition was 4.3% (inactive).

On to `Cc1cc[n+](-c2[nH]c(=O)sc2/C=N/NC(=O)c2ccccc2[O-])cc1C`, for which the inhibition was -4.4% (inactive).

Regarding `O=C(Oc1ccc([N+](=O)[O-])cc1)c1ccc(Cl)c(S(=O)(=O)N2CCCCC2)c1`, the inhibition is 8.6% (inactive).

Regarding `COc1ccc([N+](=O)[O-])cc1NC(=O)C(C)OC(=O)C1c2ccccc2Oc2ccccc21` (centres undefined), the inhibition is 26.5% (inactive).

As for `CCCCCCc1cc2cc(-c3nnc(-c4ccccc4)o3)c(=O)oc2cc1O`, the inhibition is 94% (active).

In the case of `O=C(Cc1ccc(-c2ccccc2)cc1)NC(c1ccccc1)c1ccccc1`, the inhibition is -18.2% (inactive).

On to `CC(=O)Nc1ccc(S(=O)(=O)Nc2nc(-c3ccc(C(C)(C)C)cc3)cs2)cc1`, for which the inhibition was 0.9% (inactive).

For `Oc1c(Br)cccc1/C=N/Nc1c(F)c(F)c(F)c(F)c1F`, the inhibition is 99.8% (inactive).

For `C=CCn1c(SCC(N)=O)nnc1-c1cc2c(s1)CCC(CC)C2` (centres undefined), the inhibition was 18.8% (inactive).

As usually defined, the inhibition is the change of the read-out against control, counted positive when it falls.
